Source: PubChem BioAssay (Tox21)
Inconclusive results are not listed. Active and inactive are the calls of the source. Unless noted, the call rests on the fitted dose curve.

Experiments:
[1] = target: Peroxisome proliferator-activated receptor delta (Homo sapiens) (UniProt Q03181); assay: qHTS assay to identify small molecule agonists of the peroxisome proliferator-activated receptor delta (PPARd) signaling pathway (AID 743212); further: on the % scale 0 is the no-effect control and ±100 the full control effect
In short: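 Tox21 library screened in GeneBLAzer PPARd UAS-bla HEK293H cells. After compound treatment at 37 C, a FRET-based beta-lactamase substrate was applied for 2 h and fluorescence recorded.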

[2] = qHTS assay to identify small molecule antagonists of the peroxisome proliferator-activated receptor delta (PPARd) signaling pathway - cell viability counter screen (AID 743213; active means well fitted curve in the direction sought with a large enough effect in the repeat runs; an effect the other way counts as inactive or inconclusive; further: on the % scale 0 is the no-effect control and ±100 the full control effect; nearly all actives have a fitted effect of over 50% in size)
In short: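 PPARd-bla HEK293H cells (3000/well) got compound plus 300 nM L165041 agonist for 17 h at 37 C. Viability in the same wells came from CellTiter-Glo luminescence after 30 min at room temperature.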

[3] = target: Peroxisome proliferator-activated receptor delta (Homo sapiens) (UniProt Q03181); assay: qHTS assay to identify small molecule antagonists of the peroxisome proliferator-activated receptor delta (PPARd) signaling pathway (AID 743215; active means well fitted inhibition curve with a large enough effect in the signal ratio in the repeat runs, not every such curve was filed as active; the % refers to the signal ratio;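 further: cells stimulated with agonist L165041 at 300 nM final during compound exposure; series mostly up to about 62 µM; on the % scale 0 is the no-effect control and ±100 the full control effect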)
In short: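 Agonist L165041 (300 nM final) added with compound to PPARd-bla HEK293H UAS-bla reporter cells; 17 h incubation at 37 C. Read-out: LiveBLAzer FRET substrate, 2 h at room temperature, fluorescence intensity.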

[4] = qHTS assay to identify small molecule agonists of the farnesoid-X-receptor (FXR) signaling pathway - cell viability counter screen (AID 743218; active means well fitted curve in the direction sought with a large enough effect in the repeat runs; an effect the other way counts as inactive or inconclusive; further: on the % scale 0 is the no-effect control and ±100 the full control effect; nearly all actives have a fitted effect of over 45% in size)
In short: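 Viability counter screen in the same wells: CellTiter-Glo luminescence, 30 min room-temperature incubation, measured after the beta-lactamase read. Cells were GeneBLAzer FXR-UAS-bla HEK 293T, compound-treated 16 h at 37C.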

[5] = qHTS assay to identify small molecule antagonists of the farnesoid-X-receptor (FXR) signaling pathway - cell viability counter screen (AID 743221; active means well fitted cell-killing curve with a large enough effect in the repeat runs, not every such curve was filed as active; further: on the % scale 0 is the no-effect control and ±100 the full control effect; nearly all actives have a fitted effect of over 50% in size)
In short: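 Quantitative HTS of the Tox21 10K library run in parallel with the beta-lactamase reporter read. HEK 293T cells carrying a UAS-driven bla reporter got compound and 50 uM CDCA (final) for 16 h; ATP-based luminescence followed.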

[6] = target: Vitamin D3 receptor (Homo sapiens) (UniProt P11473); assay: qHTS assay to identify small molecule agonists of the vitamin D receptor (VDR) signaling pathway (AID 743222); further: on the % scale 0 is the no-effect control and ±100 the full control effect
In short: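 Agonist mode, beta-lactamase reporter: fluorescence from LiveBLAzer B/G FRET substrate (2 h, room temperature) read after 16 h compound treatment at 37 C of VDR-bla cells, which were pre-incubated 4 h after seeding.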

[7] = qHTS assay to identify small molecule agonists of the vitamin D receptor (VDR) signaling pathway - cell viability counter screen (AID 743224; active means well fitted curve in the direction sought with a large enough effect in the repeat runs; an effect the other way counts as inactive or inconclusive; further: series mostly up to about 63 µM; on the % scale 0 is the no-effect control and ±100 the full control effect; nearly all actives have a fitted effect of over 50% in size)
In short: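 Counter screen run in the same wells as the VDR-bla reporter assay: CellTiter-Glo luminescence, 30 min at room temperature, after 16 h compound treatment at 37C of cells pre-plated for 4 h.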

[8] = qHTS assay to identify small molecule antagonists of the vitamin D receptor (VDR) signaling pathway - cell viability counter screen (AID 743225; active means well fitted curve in the direction sought with a large enough effect in the repeat runs; an effect the other way counts as inactive or inconclusive; further: on the % scale 0 is the no-effect control and ±100 the full control effect; nearly all actives have a fitted effect of over 50% in size)
In short: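 Cells (VDR-UAS-bla HEK 293T) are plated, rested 4 h at 37C, dosed with compound and 3 nM final 1-alpha,25-dihydroxy vitamin D3, and incubated 16 h. Viability is taken from CellTiter-Glo luminescence in the reporter wells.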

[9] = qHTS assay to identify small molecule agonists of the NFkB signaling pathway - cell viability counter screen (AID 1159515); further: series mostly up to about 61 µM; on the % scale 0 is the no-effect control and ±100 the full control effect; nearly all actives have a fitted effect of over 55% in size
In short: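 Read by CellTiter-Glo luminescence (30 min, room temperature) in the wells also used for the beta-lactamase FRET read. ME-180 NFkB-bla cells at 2,000 per well were plated overnight, then exposed to compound for 5 hr at 37 C.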

[10] = qHTS assay to identify small molecule agonists of the endoplasmic reticulum stress response signaling pathway (AID 1159516; active means well fitted activation curve with a large enough effect in the signal ratio in the repeat runs, not every such curve was filed as active; the % refers to the signal ratio; further: on the % scale 0 is the no-effect control and ±100 the full control effect)
In short: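 Ratiometric FRET readout (405 nm excitation; 460 and 530 nm emission) of a beta-lactamase gene driven by the ER stress response element, after 2 hr substrate loading. HeLa ESRE-bla cells were seeded overnight and treated with compounds for only 5 hr at 37 C.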

[11] = target: Nuclear receptor ROR-gamma (Homo sapiens) (UniProt P51449); assay: qHTS assay to identify small molecule antagonists of the retinoid-related orphan receptor gamma (ROR-gamma) signaling pathway (AID 1159521; active means well fitted curve in the direction sought with a large enough effect in the repeat runs; an effect the other way counts as inactive or inconclusive)
In short: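 RORγ antagonism is scored from reduced reporter luminescence in Tet-on CHO cells. Induction used 1 uM final doxycycline hyclate for 16 h at 37 C, following a 2 h compound exposure.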

[12] = qHTS assay to identify small molecule agonists of the AP-1 signaling pathway - cell viability counter screen (AID 1159525); further: nearly all actives have a fitted effect of over 55% in size
In short: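 Same-well cytotoxicity counter screen of the Tox21 10K library in ME-180 cells. The readout is ATP-dependent luminescence after 5 h compound treatment. Data are normalised to DMSO and tetra n-octyl ammonium bromide controls.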

[13] = qHTS assay to identify small molecule agonists of the AP-1 signaling pathway (AID 1159526); further: on the % scale 0 is the no-effect control and ±100 the full control effect
[14] = target: Retinoic acid receptor RXR-alpha (Homo sapiens) (UniProt P19793); assay: qHTS assay to identify small molecule agonists of the RXR signaling pathway (AID 1159527); further: on the % scale 0 is the no-effect control and ±100 the full control effect; nearly all actives have a fitted effect of over 35% in size
In short: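 qHTS of the Tox21 10K library in GeneBLAzer RXR-alpha HEK 293T cells carrying a beta-lactamase reporter […]; 16 hr treatment, 9-cis retinoic acid as agonist control, FRET read-out.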

[15] = qHTS assay to identify small molecule agonists of the peroxisome proliferator-activated receptor delta (PPARd) signaling pathway - cell viability counter screen (AID 743211; active means well fitted curve in the direction sought with a large enough effect in the repeat runs; an effect the other way counts as inactive or inconclusive; further: on the % scale 0 is the no-effect control and ±100 the full control effect; nearly all actives have a fitted effect of over 55% in size)
In short: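 Viability of GeneBLAzer PPARd UAS-bla HEK293H cells was assessed after 17 h compound incubation at 37C, using CellTiter-Glo reagent added after the reporter read and luminescence recorded 30 min later.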

[16] = target: Vitamin D3 receptor (Homo sapiens) (UniProt P11473); assay: qHTS assay to identify small molecule antagonists of the vitamin D receptor (VDR) signaling pathway (AID 743223; active means well fitted inhibition curve with a large enough effect in the signal ratio in the repeat runs, not every such curve was filed as active; the % refers to the signal ratio; further: on the % scale 0 is the no-effect control and ±100 the full control effect)
In short: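 Fluorescence from LiveBLAzer B/G FRET substrate, read after 2 h at room temperature, reflects beta-lactamase reporter activity in VDR-bla cells treated 16 h at 37C with compounds and agonist 1alpha,25-dihydroxyvitamin D3 (3 nM final).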

[17] = qHTS assay to identify small molecule agonists of the endoplasmic reticulum stress response signaling pathway - cell viability counter screen (AID 1159517)
In short: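 In parallel with the ESRE reporter read, cytotoxicity was scored by CellTiter-Glo luminescence (30 min, room temperature) on HeLa ESRE-bla cells dosed for 5 hr.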

[18] = target: Bile acid receptor (Homo sapiens) (UniProt Q96RI1); assay: qHTS assay to identify small molecule antagonists of the farnesoid-X-receptor (FXR) signaling pathway (AID 743217; active means well fitted inhibition curve with a large enough effect in the signal ratio in the repeat runs, not every such curve was filed as active; the % refers to the signal ratio; further: on the % scale 0 is the no-effect control and ±100 the full control effect)
In short: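 Antagonist mode: chenodeoxycholic acid at 50 uM final stimulates a UAS-driven beta-lactamase reporter in HEK 293T FXR-bla cells during 16 h, 37C compound exposure. Read-out is FRET substrate fluorescence after 2 h at room temperature.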

[19] = target: Bile acid receptor (Homo sapiens) (UniProt Q96RI1); assay: qHTS assay to identify small molecule agonists of the farnesoid-X-receptor (FXR) signaling pathway (AID 743220; active means well fitted activation curve with a large enough effect in the signal ratio in the repeat runs, not every such curve was filed as active; the % refers to the signal ratio; further: on the % scale 0 is the no-effect control and ±100 the full control effect)
In short: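 FXR-UAS-bla HEK 293T cells carrying a UAS-driven beta-lactamase reporter were plated for 5 h at 37C/5% CO2, then exposed to DMSO-dissolved Tox21 10K compounds for 16 h at 37C. A LiveBLAzer B/G FRET substrate was loaded for 2 h at room temperature before fluorescence reading.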

[20] = qHTS assay to identify small molecule antagonists of the retinoid-related orphan receptor gamma (ROR-gamma) signaling pathway - cell viability counter screen (AID 1159520; active means well fitted curve in the direction sought with a large enough effect in the repeat runs; an effect the other way counts as inactive or inconclusive)
In short: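 Tet-on ROR gamma CHO cells were given compounds for 2 hr, then doxycycline hyclate at 1 uM final, and incubated 16 hr at 37 C. Viability was measured as ATP content by CellTiter-Glo luminescence.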

Retinoic acid receptor RXR-alpha (Homo sapiens), sequence (P19793 whole entry, looked up): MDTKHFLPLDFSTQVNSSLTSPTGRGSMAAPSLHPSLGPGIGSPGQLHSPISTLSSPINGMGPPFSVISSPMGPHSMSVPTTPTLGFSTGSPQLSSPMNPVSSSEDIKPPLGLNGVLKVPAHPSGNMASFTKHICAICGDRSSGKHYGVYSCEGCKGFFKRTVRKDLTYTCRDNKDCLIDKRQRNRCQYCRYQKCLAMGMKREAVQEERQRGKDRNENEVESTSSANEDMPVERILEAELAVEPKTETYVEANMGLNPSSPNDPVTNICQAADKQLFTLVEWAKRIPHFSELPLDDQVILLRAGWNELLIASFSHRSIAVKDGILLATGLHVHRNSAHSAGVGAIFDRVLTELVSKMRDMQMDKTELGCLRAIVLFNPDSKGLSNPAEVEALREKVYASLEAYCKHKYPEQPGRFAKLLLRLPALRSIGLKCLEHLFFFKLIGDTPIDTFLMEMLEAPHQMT
Peroxisome proliferator-activated receptor delta (Homo sapiens), sequence (Q03181 whole entry, looked up): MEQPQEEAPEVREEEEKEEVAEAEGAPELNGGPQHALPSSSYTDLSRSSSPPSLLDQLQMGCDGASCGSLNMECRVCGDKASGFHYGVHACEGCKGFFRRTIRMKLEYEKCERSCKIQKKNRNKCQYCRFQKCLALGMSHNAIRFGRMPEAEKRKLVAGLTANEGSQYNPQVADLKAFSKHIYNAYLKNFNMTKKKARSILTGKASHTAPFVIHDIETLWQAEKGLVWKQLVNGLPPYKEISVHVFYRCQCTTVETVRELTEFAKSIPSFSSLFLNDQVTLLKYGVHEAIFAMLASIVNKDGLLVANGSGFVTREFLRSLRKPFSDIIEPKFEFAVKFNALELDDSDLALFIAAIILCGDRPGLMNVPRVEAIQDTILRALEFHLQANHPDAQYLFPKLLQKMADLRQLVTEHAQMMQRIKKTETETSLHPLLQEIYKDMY
Vitamin D3 receptor (Homo sapiens), sequence (P11473 whole entry, looked up): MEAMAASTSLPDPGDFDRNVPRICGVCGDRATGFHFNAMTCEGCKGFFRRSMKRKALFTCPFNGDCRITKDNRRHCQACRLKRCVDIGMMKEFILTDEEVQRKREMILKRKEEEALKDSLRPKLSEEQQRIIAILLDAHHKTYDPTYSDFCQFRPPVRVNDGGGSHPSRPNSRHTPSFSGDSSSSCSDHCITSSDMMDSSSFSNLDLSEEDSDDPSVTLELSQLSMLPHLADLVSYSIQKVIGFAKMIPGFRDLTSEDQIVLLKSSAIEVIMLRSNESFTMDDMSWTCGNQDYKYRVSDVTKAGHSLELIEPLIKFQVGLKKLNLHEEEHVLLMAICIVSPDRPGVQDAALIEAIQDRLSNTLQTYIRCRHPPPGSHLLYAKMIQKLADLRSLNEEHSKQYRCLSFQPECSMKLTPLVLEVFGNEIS
Bile acid receptor (Homo sapiens), sequence (Q96RI1 whole entry, looked up): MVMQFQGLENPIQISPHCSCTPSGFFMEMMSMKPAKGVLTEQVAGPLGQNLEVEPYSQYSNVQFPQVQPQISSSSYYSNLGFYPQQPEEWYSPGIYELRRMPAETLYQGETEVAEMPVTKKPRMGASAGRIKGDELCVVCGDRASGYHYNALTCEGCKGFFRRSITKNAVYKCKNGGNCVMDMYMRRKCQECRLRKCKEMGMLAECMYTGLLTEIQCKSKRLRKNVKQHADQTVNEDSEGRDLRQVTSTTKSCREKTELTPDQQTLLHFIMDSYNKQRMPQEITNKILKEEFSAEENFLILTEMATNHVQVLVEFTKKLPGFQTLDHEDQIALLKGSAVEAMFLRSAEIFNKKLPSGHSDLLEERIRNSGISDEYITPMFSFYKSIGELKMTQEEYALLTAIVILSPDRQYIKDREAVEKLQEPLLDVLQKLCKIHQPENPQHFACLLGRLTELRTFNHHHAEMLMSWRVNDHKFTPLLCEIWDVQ

CN(C)CCC[C@@]1(c2ccc(F)cc2)OCc2cc(C#N)ccc21
inactive: outcome [1] | outcome [2] | outcome [3] | outcome [4] | outcome [5] | outcome [6] | outcome [7] | outcome [8] | outcome [9] | Potency [10] | outcome [11] | outcome [12] | Potency [13] | Potency [14]

CN(C)CCCN(C)C
inactive: activity change, negative = cytotoxicity [15] -3.03% [at 5.95 µM] | activation [1] -1.31% [at 5.95 µM] | viability change, negative = cytotoxic [2] 1.43% [at 6.26 µM] | ratio activity, negative = inhibition [3] 5.28% [at 6.26 µM] | viability change, negative = cytotoxic [4] 2.3% [at 5.95 µM] | activity change, negative = cytotoxicity [5] 0.644% [at 5.95 µM] | activation [6] -2.68% [at 6.01 µM] | activity change, negative = inhibition [16] -1.32% [at 6.95 µM] | activity change, negative = cytotoxicity [7] 0.624% [at 5.95 µM] | activity, negative = cytotoxic [9] 0.193% [at 6.95 µM] | activity change, negative = cytotoxicity [17] 19.8% [at 6.95 µM] | activity change, negative = inhibition [11] -7.64% [at 8.39 µM] | viability change, negative = cytotoxic [12] -0.503% [at 6.97 µM] | activation [13] -5.98% [at 6.97 µM] | activation [14] 4.65% [at 6.98 µM]

Nc1nc(Cl)cc(Cl)n1
inactive: outcome [2] | outcome [3] | outcome [18] | outcome [4] | outcome [19] | outcome [5] | outcome [6] | outcome [7] | outcome [8] | outcome [9] | outcome [20] | outcome [11] | outcome [12] | Potency [13] | Potency [14]

N=C(N)N1CCc2ccccc2C1
inactive: activation [1] 2.47% [at 5.95 µM] | viability change, negative = cytotoxic [2] -9.71% [at 6.26 µM] | ratio activity, negative = inhibition [3] -18.7% [at 6.26 µM] | viability change, negative = cytotoxic [4] 5.62% [at 5.95 µM] | activity change, negative = cytotoxicity [5] -6.73% [at 5.95 µM] | activation [6] 4.08% [at 6.01 µM] | activity change, negative = cytotoxicity [7] -1.18% [at 5.95 µM] | activity, negative = cytotoxic [9] 6.23% [at 6.95 µM] | activation [10] 1.42% [at 6.95 µM] | activity change, negative = inhibition [11] -0.777% [at 8.39 µM] | viability change, negative = cytotoxic [12] 6.37% [at 6.97 µM] | activation [13] -0.863% [at 6.97 µM] | activation [14] 5.64% [at 6.98 µM]

Cc1cc(N)no1
inactive: outcome [15] | outcome [1] | outcome [2] | outcome [3] | outcome [4] | outcome [5] | outcome [6] | outcome [16] | outcome [7] | outcome [8] | outcome [9] | outcome [17] | outcome [20] | outcome [11] | outcome [12] | Potency [13] | Potency [14]

CC(C)(C)C(=O)CC(=O)C(C)(C)C
inactive: outcome [2] | outcome [18] | outcome [4] | outcome [19] | outcome [5] | outcome [6] | outcome [16] | outcome [9] | outcome [17] | outcome [20] | outcome [11] | Potency [13] | Potency [14]

CC(C)(C)c1ccc(N)cc1
inactive: outcome [15] | outcome [1] | outcome [2] | outcome [3] | outcome [5] | outcome [6] | outcome [7] | outcome [8] | outcome [9] | outcome [20] | outcome [11] | outcome [12] | Potency [13] | Potency [14]

O=c1[nH]c(=O)c2cn[nH]c2[nH]1
inactive: outcome [15] | outcome [1] | outcome [2] | outcome [3] | outcome [4] | outcome [16] | outcome [7] | outcome [8] | outcome [9] | outcome [17] | outcome [20] | outcome [11] | outcome [12] | Potency [13] | Potency [14]

CC(=O)Nc1ccc(S(=O)(=O)Nc2cc(C)on2)cc1
inactive: outcome [15] | outcome [1] | outcome [2] | outcome [18] | outcome [4] | outcome [19] | outcome [5] | outcome [6] | outcome [16] | outcome [7] | outcome [9] | outcome [17] | outcome [20] | outcome [11] | outcome [12] | Potency [13] | Potency [14]
